E-sel TNF inh = TNF alpha driven E-selectin expression inhibition. HUVEC TNFa-induced E-selectin immunofluorescence, high content. inhibition, % at 2 µM. hit rate 0.71% among 120,000. AID 1246;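 active = inhibition above the batch mean plus 3 SD, and confirmed as a hit on visual image review, cut at about 43% in these data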
cytoskel mod = modifiers of cytoskeleton assembly. hit rate 0.18% among 91,000. inhibition, % at 2 µM. AID 836. HUVEC TNFa F-actin phalloidin imaging, high content;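 active = inhibition above the batch mean plus 3 SD and confirmed as a hit by visual image inspection, cut at about 30% in these data, passing the limit was not always enough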
VCAM1 TNFa inh = reduces TNF alpha induced VCAM1 expression in HUVEC; hit rate 0.48% among 95,000; HUVEC TNFa-induced VCAM-1 immunofluorescence, high-content imaging; inhibition, % at 2 µM; AID 802;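 active = inhibition above the batch mean plus 3 SD, with images confirmed as a hit by eye, cut at about 37% in these data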
PLAP activator = human PLAP activation; AID 696; hit rate 1.2% among 96,000; activation fold at 20 µM; P05187; purified PLAP enzyme, luminescent substrate read-out; stronger effect = higher value; in the data active = activation fold above about 2
Target sequence (P05187 whole entry, looked up): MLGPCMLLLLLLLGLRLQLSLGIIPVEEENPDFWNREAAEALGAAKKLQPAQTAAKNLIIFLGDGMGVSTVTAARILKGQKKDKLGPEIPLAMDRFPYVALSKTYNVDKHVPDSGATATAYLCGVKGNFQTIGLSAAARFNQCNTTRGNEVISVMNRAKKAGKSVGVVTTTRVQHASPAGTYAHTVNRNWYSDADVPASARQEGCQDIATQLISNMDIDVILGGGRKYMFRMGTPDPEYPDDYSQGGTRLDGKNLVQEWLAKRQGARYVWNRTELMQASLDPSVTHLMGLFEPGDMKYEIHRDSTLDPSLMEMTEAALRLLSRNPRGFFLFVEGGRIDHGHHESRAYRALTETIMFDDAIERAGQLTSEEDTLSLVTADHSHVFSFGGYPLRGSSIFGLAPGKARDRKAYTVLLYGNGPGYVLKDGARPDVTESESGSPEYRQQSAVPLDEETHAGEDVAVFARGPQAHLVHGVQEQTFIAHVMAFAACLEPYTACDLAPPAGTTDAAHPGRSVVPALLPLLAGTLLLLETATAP
HUVEC tox TNFa = HUVEC cytotoxicity counter-screen, TNF alpha stimulated; cell count reduction, % at 2 µM; HUVEC TNFalpha-stimulated, Hoechst cell count, imaging; hit rate 0.17% among 93,000;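 active = cell count reduction exceeding the screen mean by over 5 SD, scaled to untreated wells per plate, cut at about 78% in these data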;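 note: cells counted after 24 h of TNF alpha exposure following the 1 h pretreatment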
Each line names hits and unclear results; the compound was inactive in the other large screens. An excerpt weighted towards active compounds, which were near 2% of everything screened.

O=C(NS(=O)(=O)Oc1cccc(Cl)c1Cl)OC[C@@H]1CCCN2CCCCC12 (some centres undefined)	none (no result: cytoskel mod, VCAM1 TNFa inh, PLAP activator, HUVEC tox TNFa)
COc1ccc(-c2cc(=O)[nH]c(NCc3ccccc3)n2)cc1	VCAM1 TNFa inh 100.0, HUVEC tox TNFa 99.3
Cc1cc(C)c(S(=O)(=O)N2CCC(C(=O)NCc3ccc(Cl)cc3Cl)CC2)c(C)c1	PLAP activator 2.4 (no result: cytoskel mod)
COC(=O)c1cc(OC)c(OC)cc1NC(=O)c1ccc(C)o1	PLAP activator 2.2 (no result: cytoskel mod)
O=C(Nc1cccs1)Nc1c(F)c(F)c(F)c(F)c1F	E-sel TNF inh 69.5 (no result: cytoskel mod, VCAM1 TNFa inh, PLAP activator, HUVEC tox TNFa)
O=C(O)C1C2C=CC(O2)C1C(=O)Nc1ccc(S(=O)(=O)Nc2ccccc2)cc1 (centres undefined)	cytoskel mod 38.4
COc1ccc(C2C(C#N)=C(N)Oc3c2oc(CO)cc3=O)c(OC)c1OC (centres undefined)	none (no result: E-sel TNF inh)
Cc1cc(C)cc(N(CC(=O)Nc2ccccc2C(=O)N2CCOCC2)S(C)(=O)=O)c1	none (no result: cytoskel mod, VCAM1 TNFa inh, PLAP activator, HUVEC tox TNFa)
CC1=CC(c2ccc(Cl)cc2)n2nc(NC(=O)c3ccccc3)nc2N1 (centres undefined)	PLAP activator 2.3
COc1ccc(/C=N/OCC(=O)Nn2c(C)nc3ccccc3c2=O)cc1	none (no result: cytoskel mod, VCAM1 TNFa inh, PLAP activator, HUVEC tox TNFa)
CC(=O)c1ccc(NC(=S)N2CC(C)CC(C)C2)cc1 (centres undefined)	E-sel TNF inh 76.6 (no result: cytoskel mod, VCAM1 TNFa inh, PLAP activator, HUVEC tox TNFa)
C=CCN(C(=O)CCC(=O)O)C1CC(=O)N(c2ccc(OC)cc2)C1=O (centres undefined)	none
CNS(=O)(=O)c1cccc2nsnc12	none (no result: cytoskel mod, VCAM1 TNFa inh, PLAP activator, HUVEC tox TNFa)
CCn1nc(C(=O)Nc2ccc(S(=O)(=O)Nc3nccs3)cc2)c2ccccc2c1=O	E-sel TNF inh 60.9
CCCCCOC(=O)Cn1c(SCC(=O)Nc2ccccc2)nc2c1c(=O)[nH]c(=O)n2C	E-sel TNF inh 74.4
Cc1cc(C)cc(OCC(=O)Nc2ccc(F)cc2)c1	none
Cc1nc(N2CCCCC2)c(C#N)c(C)c1[N+](=O)[O-]	none (no result: cytoskel mod, VCAM1 TNFa inh, PLAP activator, HUVEC tox TNFa)
O=C(/C=C/c1cccc(Cl)c1)Nn1c(-c2cccs2)nc2ccccc2c1=O	none (no result: cytoskel mod, VCAM1 TNFa inh, PLAP activator, HUVEC tox TNFa)
O=C(CSc1nc2ccc(NC(=O)CSc3nnnn3-c3ccccc3)cc2s1)Nc1ccccc1	none (no result: cytoskel mod, VCAM1 TNFa inh, PLAP activator, HUVEC tox TNFa)
CCOC(=O)Cc1csc(NC(=O)COc2ccc(OC)cc2)n1	E-sel TNF inh 90.7
O=C(NCCc1nnc2ccc(NCc3ccccc3Cl)nn12)c1ccccc1	none (no result: cytoskel mod, VCAM1 TNFa inh, PLAP activator, HUVEC tox TNFa)
Clc1cccc(/C=N\Nc2nccs2)c1	PLAP activator 2.1
Cn1c(SCc2ccccc2)nnc1-c1ccncc1	none (no result: E-sel TNF inh)
OCCN1CCN(c2nc(NCc3ccco3)c3ccccc3n2)CC1	none (no result: PLAP activator)
COc1ccc(-c2n[nH]c(=S)n2C2CCCCC2)cc1	cytoskel mod inconclusive, PLAP activator 2
COc1ccc(N(C)S(=O)(=O)c2cccc(C(=O)NC3CCC(C)CC3)c2)cc1 (centres undefined)	none (no result: cytoskel mod, VCAM1 TNFa inh, PLAP activator, HUVEC tox TNFa)
Cc1ccc(NC(=O)CCSc2nnnn2-c2ccc3c(c2)OCO3)cc1C	none
O=S(=O)(c1cccs1)N1CCN(CC(O)COC2CCCc3ccccc32)CC1 (centres undefined)	none
CCCCN(C(=O)c1cc(OC)c(OC)c(OC)c1)C1=CC2CCC(C1)N2C (centres undefined)	E-sel TNF inh 97.8
Cc1ccccc1NC(=S)NCc1cccs1	none
Cc1cccc(N/N=C(\C=N\N)C(=O)c2ccc(Br)cc2)c1	none (no result: cytoskel mod, VCAM1 TNFa inh, PLAP activator, HUVEC tox TNFa)
CC(=O)N(C)c1nc(N)n(-c2ccccc2)n1	none (no result: cytoskel mod, VCAM1 TNFa inh, PLAP activator, HUVEC tox TNFa)
Cc1ccccc1S(=O)(=O)NNC(=O)C(=O)NNc1ccccn1	PLAP activator 2.4
CSCCC(NC(=O)OC(C)(C)C)C(=O)NC(C(=O)NC(CC(C)C)C(N)=O)C(C)C (centres undefined)	none (no result: cytoskel mod)
COc1ccccc1C1/C(=C(/O)c2ccc(C)cc2)C(=O)C(=O)N1CCN1CCOCC1 (centres undefined)	E-sel TNF inh 69.5 (no result: cytoskel mod, VCAM1 TNFa inh, PLAP activator, HUVEC tox TNFa)
C=CCN(C(=O)CCC(=O)O)C1CC(=O)N(c2ccc(OCCC)cc2)C1=O (centres undefined)	E-sel TNF inh 92.4 (no result: cytoskel mod, VCAM1 TNFa inh, HUVEC tox TNFa)
Cc1ccc(/C=C2\SC(N)=NC2=O)s1	E-sel TNF inh 94.7 (no result: cytoskel mod, VCAM1 TNFa inh, PLAP activator, HUVEC tox TNFa)
Cc1ccc(Nc2nc(-c3c(C)nc4ccccn34)cs2)cc1	VCAM1 TNFa inh 93.2
c1ccc(CN2CCN(c3nc(NCc4ccco4)c4ccccc4n3)CC2)cc1	PLAP activator 2
CC1CCCN(c2nc3ccsc3c(=O)s2)C1 (centres undefined)	VCAM1 TNFa inh 91.5, HUVEC tox TNFa 91.4
COc1ccccc1OCCn1cc(C(=O)c2ccco2)c2ccccc21	E-sel TNF inh 64.5, cytoskel mod 72.1
COc1ccc(/C(O)=C2\C(=O)C(=O)N(CCN3CCOCC3)C2c2ccccc2OC)cc1 (centres undefined)	none (no result: cytoskel mod, VCAM1 TNFa inh, PLAP activator, HUVEC tox TNFa)
O=Cc1cc2ccccc2nc1SCCCF	none (no result: cytoskel mod, VCAM1 TNFa inh, PLAP activator, HUVEC tox TNFa)
CCOC(=O)C(CC)Sc1nc2c(c(=O)[nH]c(=O)n2C)n1CCc1ccccc1 (centres undefined)	PLAP activator 2.8
CC(=O)Nc1nc2n(n1)C(c1ccccc1)C=C(c1ccccc1)N2 (centres undefined)	PLAP activator 2.1 (no result: E-sel TNF inh)
Nc1cc(=O)[nH]c(=S)n1-c1cccc(C(F)(F)F)c1	none (no result: cytoskel mod)
COc1cc(/C=N/Nc2nn3cnnc3c3ccccc23)ccc1O	none (no result: E-sel TNF inh)
CC(C)(C)NC(=O)NC12CC3CC(CC(C3)C1)C2	none (no result: cytoskel mod, VCAM1 TNFa inh, PLAP activator, HUVEC tox TNFa)
COc1cc2c(C(=O)N3CCN(c4cccc(Cl)c4)CC3)cn(CC(C)C)c(=O)c2cc1OC	none
Cc1ccc(S(=O)(=O)NNC(=O)C(=O)NNc2ccccn2)cc1	PLAP activator 2.4
COc1cc(C(=O)N(CCc2ccccc2)C2=CC3CCC(C2)N3C)cc(OC)c1OC (centres undefined)	none (no result: PLAP activator)
CN(C)S(=O)(=O)c1ccc(N2CCCC2)c(C(=O)NCC2CCCCC2)c1	none (no result: cytoskel mod, VCAM1 TNFa inh, PLAP activator, HUVEC tox TNFa)
CC(=O)C1=C(O)C=C(c2ccco2)CC1c1ccco1 (centres undefined)	none
COc1cc(/C=N/Nc2snc(SC)c2C#N)ccc1O	VCAM1 TNFa inh 43.3 (no result: E-sel TNF inh)
CC(C)CN(C(=O)COC(=O)CCc1c[nH]c2ccccc12)C1CCS(=O)(=O)C1 (centres undefined)	cytoskel mod 38.9
COc1ccc(CNCc2cc3c(C(C)(C)C)nn(-c4ccccc4)c3[nH]c2=O)cc1	PLAP activator 2.5
Cc1ccsc1/C=C1\SC(N)=NC1=O	none
O=C(Cn1c(-c2cncs2)nc2ccccc21)NCCc1ccccc1	none
COc1cccc(C(=O)N(c2ccc(C)cc2)C2C=CS(=O)(=O)C2)c1 (centres undefined)	none (no result: cytoskel mod, VCAM1 TNFa inh, PLAP activator, HUVEC tox TNFa)
CCS(=O)(=O)N1CCC(C(=O)NCc2ccc(F)cc2Cl)CC1	none
Cn1cc(C(=O)c2ccc(Cl)cc2Cl)cc1C(=O)N/N=C(\N)COc1cccc(C(F)(F)F)c1	PLAP activator 2
O=c1cc(O)n(-c2ccc(F)cc2)c(=S)[nH]1	E-sel TNF inh 71.1
CC1(C)CC(=O)C2=C(C1)NCN(Cc1ccc3c(c1)OCO3)C2	E-sel TNF inh 49.1
Cc1cc(C)cc(OCC(=O)NNC(=O)c2cc(C)[nH]n2)c1	PLAP activator 2.7
O=C(O)C1Nc2c(O)cc(Cl)c([N+](=O)[O-])c2C2C=CCC12 (centres undefined)	none (no result: cytoskel mod, VCAM1 TNFa inh, PLAP activator, HUVEC tox TNFa)
O=S(=O)(c1cccs1)N1CCN(CC(O)COc2cccc(Br)c2)CC1 (centres undefined)	VCAM1 TNFa inh 94.1
N#CCCn1c(=S)[nH]c2ccccc21	PLAP activator 2.6 (no result: E-sel TNF inh)
CC(C)(C)c1nn(-c2ccccc2)c2[nH]c(=O)c(CNCc3ccco3)cc12	PLAP activator 2.4
Cc1cccc(NC(=O)CSc2nc3ccc(NC(=O)CSc4nnnn4-c4ccccc4)cc3s2)c1C	VCAM1 TNFa inh 43.5
Cc1ccccc1NC(=O)COC(=O)CN1C(=O)NC(C)(C)C1=O	none
